experiment: small-molecule microarray binders of probe aDKK1, primary screen, biochemical, biotinylated probe, 635/667 nm fluorescence (AID 1099); settings: higher = more signal;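 note: score merges 667nm spot fluorescence with signal to noise across triplicate slides; reference of the scale not given here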

Row | Compound | composite z-score
1 | COc1ccc(C#Cc2ccc3c(c2)[C@]2(C(=O)N3)[C@H](c3ccc(O)cc3)N3[C@H](c4ccccc4)[C@H](c4ccccc4)OC(=O)[C@H]3[C@@H]2C(=O)Nc2nc3ccccc3s2)cc1 | 0.223
2 | CCOc1cc(C(O)C2C=CC3C(=O)NC(=O)C3N2Nc2ccc(Cl)cc2Cl)ccc1O (stereo unspecified) | 0.737
3 | Cc1ccc(S[C@]2(C(=O)NCC(F)(F)F)CC(=O)N(Cc3cc(C(F)(F)F)cc(C(F)(F)F)c3)[C@@H]2c2ccc(CO)cc2I)cc1 | -0.647
4 | C=CCC(OC(C)=O)[C@@H]1[C@@H](N(Cc2cc3ccccc3o2)C(=O)Cc2ccc(F)cc2)c2cc(OCCCO)ccc2N1C(=O)Cc1ccc2ccccc2c1 (stereo partly specified) | -0.203
5 | CO[C@H]1O[C@H](CO)[C@@H](OC(=O)Nc2ccccc2)[C@H](OC(=O)c2cc3ccccc3[nH]2)[C@H]1OC(=O)c1cc2ccccc2[nH]1 | 0.576

experiment: small-molecule microarray binders of probe aCHRDL2, primary screen, biochemical, biotinylated probe, 635/667 nm fluorescence (AID 1100); settings: higher = more signal

Row | Compound | composite z-score
6 | COc1cc2c(cc1O)C(c1ccc(CN3CCCC3)cc1)N(Cc1cc3c(cc1Br)OCO3)CC2 (stereo unspecified) | -0.097
7 | CCCC[C@@H]1C[C@H]1[C@@H](NC(=O)c1cccs1)c1ccccc1C(F)(F)F | 0.49
8 | CCOC(=O)C1=C[C@@H](c2ccccc2)N(S(=O)(=O)c2ccc(C)cc2)[C@H]1c1ccc(OC)cc1 | 1.05
9 | C=CCC(OC(C)=O)[C@@H]1[C@@H](N(Cc2ccc(-c3cccc(C(F)(F)F)c3)o2)C(=O)Cc2ccc(OC)cc2)c2cc(OCCCO)ccc2N1C(=O)c1ccc(-c2ccccc2)cc1 (stereo partly specified) | 0.541
10 | C=CC[C@@H](OC(=O)Nc1ccc(SC)cc1)c1ccc(O)c(F)c1 | 0.404
11 | CCCCC=C[C@@H](NC(=O)OCc1ccccc1Cl)c1ccccc1 | 1.09
12 | C=CCC(OC(C)=O)[C@@H]1[C@@H](N(Cc2cccc3ccccc23)C(=O)Cc2ccc(OC)cc2)c2cc(OCCCO)ccc2N1C(=O)c1ccc(-c2ccccc2)cc1 (stereo partly specified) | 0.44
13 | CCCC=C(CCC)[C@@H](NP(=O)(c1ccccc1)c1ccccc1)c1ccc(-c2ccccc2)cc1 | 0.581
14 | COCCCNC(=O)[C@@]1(CCC(=O)OC(C)(C)C)N=C(c2ccc(OCCCO)cc2)O[C@H]1c1ccccc1N=[N+]=[N-] | 1.32
15 | O=C(Cc1ccccc1)[C@H]1C2C=CCCC(c3ccccc3)=C2CN1Cc1ccccc1 (stereo partly specified) | -0.191
16 | COC(=O)[C@@]1(Cc2ccc(F)cc2)[C@H]2c3cc(C(=O)N4CCCC4)n(Cc4ccc(C)c(F)c4F)c3C[C@H]2CN1C(=O)c1ccccc1 | 0.931
17 | COc1ccc(C#Cc2ccc3c(c2)[C@]2(C(=O)N3)[C@H](C(=O)O)[C@H]3C(=O)O[C@H](c4ccccc4)[C@H](c4ccccc4)N3[C@@H]2c2ccc(O)cc2)cc1 | 0.681
18 | CCC#CCN(Cc1ccccc1Br)[C@H](/C=C/C1CC1)[C@@H](O)Cc1ccccc1 | 0.952
19 | COC(=O)[C@@]1(Cc2ccccc2)[C@H]2c3cc(C(=O)N(C)C)n(Cc4ccc(C)o4)c3C[C@H]2CN1C(=O)c1ccccc1 | 1.57
20 | CC(C)NC(=O)[C@@]1(C)c2ccccc2C(=O)N(Cc2ccc(OC(F)(F)F)cc2)[C@H]1c1ccc(CO)cc1 | 0.77
21 | COc1ccc([Si](C)(C)[C@@H]2[C@@H](CC(=O)N3CCC[C@H]3CO)O[C@]3(C(=O)N(Cc4cccc(N5C(=O)COc6ccccc65)c4)c4ccccc43)[C@H]2C)cc1 | 0.157
22 | CCCC[C@@H](O)C1=C(COC)C[C@H]2C(=O)N(C)C(=O)[C@H]2[C@H]1CO | -0.532
23 | COc1ccc([Si](C)(C)[C@@H]2[C@@H](CC(=O)N(CCO)Cc3ccccc3)O[C@]3(C(=O)N(Cc4cccc(N5CCCCC5=O)c4)c4ccccc43)[C@H]2C)cc1 | 0.505

Row | Compound | composite z-score
24 | COc1ccc(CCNC(=O)[C@@]2(Sc3ccc(C)cc3)CC(=O)N(Cc3ccccc3C(F)(F)F)[C@@H]2c2ccc(CO)cc2I)cc1 | 1.08
25 | [N-]=[N+]=Nc1ccccc1[C@@H]1OC(c2ccc(OCCCO)cc2)=N[C@]1(Cc1ccccc1)C(=O)N1CCCCC1 | 0.711
26 | Cc1ccc(S[C@]2(C(=O)NCc3ccccc3)CC(=O)N(C3CCCCC3)[C@@H]2c2ccc(CO)cc2I)cc1 | 0.379
27 | COc1ccc([Si](C)(C)[C@H]2[C@H](CC(=O)N(CCO)Cc3ccccc3)O[C@@]3(C(=O)N(C)c4c(Br)cc(C)cc43)[C@@H]2C)cc1 | -0.356
28 | [N-]=[N+]=Nc1ccccc1[C@@H]1OC(c2ccc(OCCCO)cc2)=N[C@]1(Cc1ccccc1)C(=O)O | 0.0948
29 | CCCC1(C(=O)OC)C=C2C(=C(C)C(=O)C2C)CN1 (stereo unspecified) | 0.974
30 | COCC(=C=CC[C@H](O)c1ccccc1OCCO)C[C@H](O)c1ccccn1 | -0.0336
31 | Oc1ccc2cc[n+](Cc3cc4c(cc3Br)OCO4)cc2c1 | 0.452
32 | CC(C)[Si]1(C(C)C)OCc2cc(C3CC3)nc(-c3ccc(Oc4ccccc4)cc3)c21 | 0.056
33 | [N-]=[N+]=Nc1ccccc1C[C@]1(C(=O)N2CCOCC2)COC(c2ccc(OCCCO)cc2)=N1 | 0.948
34 | [N-]=[N+]=Nc1ccccc1C[C@@]1(C(=O)NCCN2CCOCC2)N=C(c2ccc(OCCCO)cc2)O[C@@H]1c1ccccc1N=[N+]=[N-] | 1.04
35 | CCCCC(CC)C(O)C1C=CC2C(=O)N(C)C(=O)C2N1Nc1ccccc1 (stereo unspecified) | 0.0302
36 | O=C1N(CCS(=O)(=O)c2ccccc2)c2ccccc2[C@H]2OC(c3ccc(OCCCO)cc3)=N[C@@]12Cc1ccccc1 | 1.08
37 | COc1ccc(C#Cc2ccc3c(c2)[C@]2(C(=O)N3)[C@H](c3ccc(O)cc3)N3[C@H](c4ccccc4)[C@H](c4ccccc4)OC(=O)[C@H]3[C@@H]2C(=O)Nc2nc3ccccc3s2)cc1 | 0.342
38 | CCOc1cc(C(O)C2C=CC3C(=O)NC(=O)C3N2Nc2ccc(Cl)cc2Cl)ccc1O (stereo unspecified) | 0.942
39 | Cc1ccc(S[C@]2(C(=O)NCC(F)(F)F)CC(=O)N(Cc3cc(C(F)(F)F)cc(C(F)(F)F)c3)[C@@H]2c2ccc(CO)cc2I)cc1 | 1.02
40 | C=CCC(OC(C)=O)[C@@H]1[C@@H](N(Cc2cc3ccccc3o2)C(=O)Cc2ccc(F)cc2)c2cc(OCCCO)ccc2N1C(=O)Cc1ccc2ccccc2c1 (stereo partly specified) | 0.426
41 | CO[C@H]1O[C@H](CO)[C@@H](OC(=O)Nc2ccccc2)[C@H](OC(=O)c2cc3ccccc3[nH]2)[C@H]1OC(=O)c1cc2ccccc2[nH]1 | 0.759
